According to PubChem BioAssay (NCI):
Values joined by “and” are separate entries in the source; they are usually repeats but may differ in a detail not shown here. Equal values may be shown once. About 83,000 compounds went through this panel and 20% of them were active in at least one assay; those are over-represented in the sample as a whole.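 Results are percent growth after 48 hours of single-concentration exposure. 100 means growth as in untreated cells, lower positive values show inhibition; negative values down to -100 show cell death.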 Values without a mark were called inactive. Active and inactive are the calls of the source. How the source made its calls: active means growth percent below 10; inactive means the rest.

Tested on: MDA-MB-468 breast
Assay: NCI-60 one-dose screen, 48 h (100 = growth as untreated, 0 = no growth, -100 = all killed)
Conditions: 10 µM unless noted

Row | SMILES | growth
1 | COc1ccc(-c2nc3c(c(C)nn3-c3ccc(F)cc3)c(=O)[nH]2)cc1 | 88.9%
2 | CC(=O)OCC1SC(OC(C)=O)C(NC(=O)/C=C/CCl)C(OC(C)=O)C1OC(C)=O (stereo not given) | 98.5%
3 | CCOC(=O)C1=C(N)Oc2c(sc3c(CC)cccc23)C1c1ccc(F)cc1 (stereo not given) | 46.1%
4 | CCN1C(=O)N(CC)C2Nn3c(s/c(=C\c4ccccc4F)c3=O)=NC21 (stereo not given) | 28.9%
5 | O=C1C=CC2=C3c4cc(O)c(O)cc4CC3(O)COC2=C1O (stereo not given) | 102%
6 | CN1/C(=C\C(I)C(I)C2=[N+](C)c3ccccc3C2(C)C)C(C)(C)c2ccccc21 (stereo not given) | -17.6% (active)
7 | C=C1C(=O)O[C@H]2[C@H]1CC/C(COC(=O)/C=C\C(=O)NCc1ccc(Cn3c(=O)sn(CCCC)c3=O)cc1)=C\CC[C@@]1(C)O[C@@H]21 | -70.9% (active)
8 | COc1cc2c(c(OC)c1OC)C(=O)CC(c1cccc(C(=O)Nc3ccc(Br)cc3)c1)O2 (stereo not given) | 30.5%
9 | Cc1cc2nc3c4cc([N+](=O)[O-])ccc4n(CCN(C)C)c3nc2cc1C | -39.1% (active)
10 | COc1ccc(-c2csc(N(C(=O)N3CCN(c4cc5c(cc4F)c(=O)c(C(=O)O)cn5C4CC4)CC3)c3ccccc3)n2)cc1 | 7.88% (active)
11 | COc1ccc(-c2nc3ccc(-c4nc5ccc(N6CCN(c7ccccc7)CC6)cc5[nH]4)cc3[nH]2)cc1OC | -46.1% (active)
12 | Cc1ccc(-c2cc(O)c(-c3ccc(C)cc3C)cc2O)c(C)c1 | 46.5%
13 | O=C(Nc1ccc(-n2cc(-c3ccncc3)c(-c3ccc(O)c(Cl)c3)n2)cc1)c1cc(C(F)(F)F)cc(C(F)(F)F)c1 | 64.9%
14 | CCOC(=O)c1ccc(N/C=C/C(=O)c2ccccc2)cc1 | 98.9%
15 | Fc1cc(F)cc(C(c2c[nH]c3ccccc23)c2c[nH]c3ccccc23)c1 | 111%
16 | O=C(Nc1ccc(I)cc1F)c1cc(F)ccc1O | -3.61% (active)
17 | CCCNNC(=O)c1ccc(-c2ccc(NC(=O)CCCCCCC(=O)N[C@H](C(=O)N3C[C@H](O)C[C@H]3C(=O)N[C@@H](C)c3ccc(-c4scnc4C)cc3)C(C)(C)C)cc2)cc1 | -10.1% (active)
18 | O=C1Nc2ccccc2/C1=C/c1cn(C(=O)c2ccc(Cl)cc2)c2ccccc12 | 97.6%
19 | CNC1=C(Br)C(=O)c2c(C(=O)OC)c(C)nc(C)c2C1=O | 27.4%
20 | O=c1[nH]nc(-c2ccccc2)c2sc(NC(=S)Nc3ccc(Cl)cc3)nc12 | 95.6%

Row | SMILES | growth
21 | COc1ccc(/C=C/C(=O)c2ccc(NC(=O)CSc3nnc(-c4cc(OC)c(OC)c(OC)c4)o3)cc2)cc1 | -60.5% (active)
22 | O=C(Nc1ccc2c(c1)C(=O)c1ccccc1-2)c1ccccc1 | 85.6%
23 | Nc1ncnc2c1ccn2-c1cccc(NC(=O)c2cccc(C(F)(F)F)c2)c1 | 31.3%
24 | C=C(CBr)[C@@H]1CC[C@]2(COC(C)=O)CC[C@]3(C)[C@H](CC[C@@H]4[C@@]5(C)CCCNC(C)(C)[C@@H]5CC[C@]43C)[C@@H]12 | 25.1%
25 | COc1cc(/C=C/C(=O)c2cccc(-n3cc(-c4cc(OC)c(OC)c(OC)c4)[nH]c3=O)c2)cc(OC)c1OC | 27.7%
26 | Fc1cc2c(cc1Cl)N(c1ncnc3ccc(-c4ccc5n[nH]nc5c4)cc13)CC2 | 40.2%
27 | Cc1cccc(/C=C/c2c(C(=O)/C=C/c3ccccc3)c(C)nc3ccccc23)c1 | -51.1% (active)
28 | CC(C)(C)n1cc(-c2ccnc(NCCNS(=O)(=O)c3ccccc3)c2)c(-c2cccc(O)c2)n1 | 11.1%
29 | CC(C)n1nc(-c2ccc3oc(N)nc3c2)c2c(N)ncnc21 | -34.1% (active)
30 | C=CCn1c(SCC(=O)Nc2ccc(C(=O)/C=C/c3ccc(Cl)cc3)cc2)nnc1-c1c[nH]c2ccccc12 | 62.2%
31 | COc1cccc(-c2nc3sccn3c2-c2ccnc(NCCNS(=O)(=O)c3ccccc3)c2)c1 | 16.2%
32 | CCCCOc1nc2ccccc2cc1C1CNC(=O)c2ccccc2N1 (stereo not given) | -1.81% (active)
33 | O=C1OCC2=C1C(c1cccc(F)c1)c1cc3c(cc1N2CCO)OCO3 (stereo not given) | 8.27% (active)
34 | CC(=O)Nc1ccc2c(c1)c(NC(C)=O)nn2C(=O)Nc1ccc(Cc2ccccc2)cc1 | 80.1%
35 | Nc1c(C(=O)Nc2ccccc2)sc2nc3c(cc12)C(=O)CCC3 | 4.62% (active)
36 | O=C1CCC(=O)N1CC1CC2CCC1C2 (stereo not given) | 104% and 90.6%
37 | COc1ccccc1NS(=O)(=O)c1cccc(C(=O)Nc2ccc(Br)cc2)c1 | 3.03% (active)
38 | CC(C)=CCc1c2c(c(O)c3c1O[C@]14C(=C[C@@H]5C[C@H]1C(C)(C)O[C@@]4(C/C=C(/C)C(=O)O)C5=O)C3=O)CC(O)C(C)(C)O2 (stereo not given in full) | -55.7% (active)
39 | C=C(C)[C@@H]1CC[C@]2(C)[C@H](C=CC3=C4C[C@@](C)(CO)CC[C@]4(C)CC[C@]32C)[C@@]1(C)CCCN | -62.1% (active)
40 | CC(=O)NCCN | 105%
